The list is not random: actives were taken first. Their share in the collection is about 3.4%.
HSF-1 act = increases HSF-1 driven luciferase reporter signal; NIH3T3-HGL HSF-1 luciferase reporter, MG132, 8 h; 100% = twice DMSO control signal; activation, % at 9 µM; actives 1.7% (n = 300,000); AID 504408;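 active = mean replicate activation of at least 50% with a set share of replicates each reaching 50%; inconclusive = only one of those two conditions met; inactive = mean below 50% and too few replicates reaching it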;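 note: 0% = median of the neutral control wells and 100% = twice that signal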
HSF1 inh = HSF1 inhibition; NIH3T3-HGL HSE-luciferase, MG132-induced, luminescence 8 h; stronger effect = lower value; activity change, negative = inhibition, % at 7.5 µM (by protocol); actives 0.77% (n = 300,000); AID 2098;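 active = more than half of replicate wells show activity change below -50%, luminescence cut by over half; inconclusive = some wells, but at most half, below -50%; inactive = no replicate well below -50%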;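 note: luciferase reports HSF-1 transcriptional activity via heat shock element; 0% = median of DMSO wells and -100% = zero luminescence signal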
Vif imaging = inhibitors of HIV Vif | HEK293T cells, Vif self-association by quenched fluorescence, imaging, 24 h | inhibition, % at 7.49 µM | actives 0.35% (n = 340,000) | AID 602346; in the data active = inhibition above about 50%, passing the limit was not always enough; inconclusive = no clear call, values can overlap the other calls; inactive = below about 31%
esBAF inh = inhibitors of esBAF chromatin remodeling in mouse ES cells | Bmi1-luciferase knock-in reporter, 24 h; 100% = twice the neutral-well signal | reporter increase, % at 12.5 µM | actives 2% (n = 350,000); in the data active = activation above about 40%; inconclusive = no clear call, values can overlap the other calls;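 note: 0% = median of the plate's neutral control wells and 100% = double that signal; a rise in the Bmi1 reporter signal indicates esBAF inhibition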
Active calls of the source: *; ! = not confirmed by another sample.

Results for O=C(Nc1ccc(CN2CCOCC2)cc1)c1cccc(F)c1 ?
HSF-1 act: 2; HSF1 inh: 6; Vif imaging: 6; esBAF inh: 4

Results for Cc1c(Cl)cccc1NC(=O)CC(C(=O)O)C1CCCO1 (stereo unspecified) ?
HSF-1 act: 3; HSF1 inh: -4; Vif imaging: 98*; esBAF inh: 3

How did Cn1c(CNc2cccc(Cl)c2)nnc1SCC#N do in these assays?
HSF-1 act: 73*; HSF1 inh: 27; Vif imaging: 0

Results for COc1cc(Nc2nc3ccccc3n3nnnc23)cc(OC)c1OC ?
HSF-1 act: 10; HSF1 inh: -5; Vif imaging: 50*; esBAF inh: 2

What do the screens show for `O=S(=O)(c1cccs1)N1CCN(Cc2nc3ccccc3s2)CC1`?
HSF-1 act: -23; HSF1 inh: -9; Vif imaging: -2; esBAF inh: -4

What do the screens show for `CO[C@@H]1CN(C)C(=O)c2cc(NC(=O)c3nc4ccccc4s3)ccc2OC[C@@H](C)N(Cc2cccnc2)C[C@H]1C`?
esBAF inh: 51*

What do the screens show for `C[C@@H]1CN([C@@H](C)CO)C(=O)Cc2cc(NS(=O)(=O)c3ccc(F)cc3)ccc2O[C@H]1CN(C)S(=O)(=O)c1cccs1`?
esBAF inh: -2

How did CNC[C@@H]1Oc2c(NS(=O)(=O)c3ccc(OC)cc3)cccc2C(=O)N([C@H](C)CO)C[C@@H]1C do in these assays?
esBAF inh: 4

Results for Cc1cccc(/C=C(\C(=O)C(=O)O)c2ccc3ccccc3n2)c1 ?
HSF-1 act: 14; HSF1 inh: 26; Vif imaging: 40; esBAF inh: 50*

What do the screens show for `Cc1c(C(=O)Nc2ccc(F)cc2)sc2ncn(CC(=O)N3CCCCC3)c(=O)c12`?
HSF-1 act: -64; HSF1 inh: -55*; Vif imaging: -9; esBAF inh: 10

What do the screens show for `COc1ccc(/C=C/C(=O)Nc2ccccc2C(F)(F)F)cc1OC`?
HSF-1 act: 19; HSF1 inh: 10; Vif imaging: 6; esBAF inh: -2

How did COc1cccc(NC(=O)N(C)C[C@@H]2Oc3ncc(C#Cc4ccncc4)cc3C(=O)N([C@H](C)CO)C[C@@H]2C)c1 do in these assays?
esBAF inh: 3

What do the screens show for `OC[C@H]1O[C@@H](n2cnc3c(NC4CCCC4)ncnc32)[C@H](O)[C@@H]1O`?
HSF-1 act: -15; HSF1 inh: -12; Vif imaging: 67*; esBAF inh: -2

What do the screens show for `COc1cc(NC(=O)c2ccc(N)nc2)cc(C(=O)Nc2cccc(C(F)(F)F)c2)c1`?
HSF-1 act: 9; HSF1 inh: 9; Vif imaging: -18; esBAF inh: 45*!

Results for CSc1nnc2c(n1)c(C)nn2-c1cccc(C)c1 ?
HSF-1 act: 3; HSF1 inh: 3; Vif imaging: -17; esBAF inh: 45*

Results for C[C@H](NC(=O)C[C@@H]1C[C@H]2c3cc(NC(=O)CC4CC4)ccc3O[C@H]2[C@@H](CO)O1)c1ccccc1 ?
esBAF inh: 1

Results for COc1cc(C(=O)N(C)C2CCCN(Cc3ccccc3F)C2)cc(OC)c1OC (stereo unspecified) ?
HSF-1 act: -81; HSF1 inh: -77*; Vif imaging: 3; esBAF inh: 0

How did CCc1nnc(NC(=O)CC23CC4CC(CC(Br)(C4)C2)C3)s1 do in these assays?
HSF-1 act: 58*; HSF1 inh: 22; Vif imaging: 1; esBAF inh: 0

What do the screens show for `CCOC(=O)CSc1ccc(C(=O)NCCCN2CCOCC2)cc1[N+](=O)[O-]`?
HSF-1 act: -75; HSF1 inh: -69*; Vif imaging: -13; esBAF inh: 1

Results for Cc1ccc(C2=Nc3ccccc3SC(c3cccc([N+](=O)[O-])c3)C2)cc1 (stereo unspecified) ?
HSF-1 act: 67*; HSF1 inh: 38; Vif imaging: 0; esBAF inh: 29

Results for CC(C)(C)C(=O)c1cnc(Nc2ccccc2Cl)s1 ?
HSF-1 act: 42; HSF1 inh: 12; Vif imaging: -11; esBAF inh: inconclusive

What do the screens show for `C[C@H](CO)N1C[C@H](C)[C@H](CN(C)Cc2ccncc2)Oc2ccc(NC(=O)C3CC3)cc2C1=O`?
esBAF inh: 0

How did CC(=O)N1N=C(c2ccc(C)cc2)OC1c1ccc(Br)cc1 (stereo unspecified) do in these assays?
HSF-1 act: 57*; HSF1 inh: 37; Vif imaging: -1; esBAF inh: 38

What do the screens show for `CCC(=O)Nc1ccc(C(=O)OCc2ccc(Cl)c(Cl)c2)cc1`?
HSF-1 act: 21; HSF1 inh: -5; Vif imaging: -2

Results for COC(=O)C(c1ccccc1)C1(O)CC(C)N(C)CC1C (stereo unspecified) ?
HSF-1 act: -82; HSF1 inh: -76*; Vif imaging: 8; esBAF inh: 1

How did C[C@@H]1CN([C@H](C)CO)C(=O)c2cc(NC(=O)CCC(F)(F)F)ccc2O[C@@H]1CN(C)Cc1ccc(Oc2ccccc2)cc1 do in these assays?
esBAF inh: -4

How did CCc1ccc(NC(=O)CCc2nnc3ccc(N4CCCC4)nn23)cc1 do in these assays?
HSF-1 act: -8; HSF1 inh: -9; Vif imaging: 1; esBAF inh: 3

What do the screens show for `CSc1nnc2c(n1)[nH]c1c(C)cccc12`?
HSF-1 act: 12; HSF1 inh: -3; Vif imaging: -1; esBAF inh: 25

How did CC(C)[C@H](NC(=O)OC(C)(C)C)C(=O)NCC1CCC(C(=O)N[C@@H](Cc2ccccc2)C(=O)O)CC1 (stereo partly specified) do in these assays?
HSF-1 act: -67; HSF1 inh: -59*; Vif imaging: -14; esBAF inh: -1

Results for COC(=O)C[C@H]1CC[C@@H]2[C@@H](COc3ccc(NC(=O)NCc4ccccc4)cc3C(=O)N2C)O1 ?
esBAF inh: 4

What do the screens show for `O=C(CNc1ccccc1)Nc1ccc(F)cc1`?
HSF-1 act: inconclusive; HSF1 inh: 28; Vif imaging: -7; esBAF inh: 52*

Results for C[C@H](CO)N1C[C@H](C)[C@@H](CN(C)Cc2ccc(Oc3ccccc3)cc2)Oc2ccc(NS(=O)(=O)c3cccs3)cc2C1=O ?
esBAF inh: -2

Results for COc1ccc2cc(-c3ccccc3)ncc2c1 ?
HSF-1 act: 75*; HSF1 inh: 35; Vif imaging: -6; esBAF inh: 2

What do the screens show for `CN1CCN(NC(=O)/C=C/c2ccc(C(C)(C)C)cc2)CC1`?
HSF-1 act: 10; HSF1 inh: -6; esBAF inh: -7

How did CCc1ccc2c(COC(=O)c3n[nH]c4ccccc34)cc(=O)oc2c1 do in these assays?
HSF-1 act: inconclusive; HSF1 inh: 50; Vif imaging: -10; esBAF inh: 77*

What do the screens show for `O=C(Nc1ccncc1)C1COc2ccccc2O1` (stereo unspecified)?
HSF-1 act: -8; HSF1 inh: -1; esBAF inh: -3

What do the screens show for `Cc1ccc(C(=O)c2cn[nH]c2-c2cc(Cl)ccc2O)cc1`?
HSF-1 act: 12; HSF1 inh: 1; Vif imaging: -4; esBAF inh: -1

Results for OC(c1ccc(F)cc1)c1nc(/C=C/c2ccccc2)cs1 (stereo unspecified) ?
Vif imaging: -1; esBAF inh: 50*

Results for S=C(Nc1ccc(Br)cc1)NC1CCCCC1 ?
HSF-1 act: 33; HSF1 inh: 15; Vif imaging: 2; esBAF inh: 43*
